Our source for the outcome values is PubChem BioAssay.

Molecules are shown by their SMILES. Results with a measured potency or affinity are listed apart. Activity calls are given as the source filed them.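 The calls were made as follows: active = a fitted half-maximal concentration no higher than twice the top valid tested dose, with signal falling as cells die; inconclusive = flat curve between -70% and -30%, or poor fit; inactive = the rest, including signal rising instead of falling.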

The experiment is described as follows: viability loss in HeLa cells – cell-based, ATP luminescence, cherry-pick samples, cytotoxicity control, dose response (AID 687004). The settings on record: ATP luminescence (CellTiter-Glo), 48 h; series mostly up to 26 µM.
With `Cc1ccc(CSc2ncnc3c2cnn3-c2ccccc2)cc1`, the result was inactive.

Regarding `O=C(NC(=S)Nc1ccccc1N1CCOCC1)c1ccc([N+](=O)[O-])cc1`, the molecule was classed as inactive. Turning to `C[C@H]1CN([C@@H](C)CO)C(=O)c2cc(C#CC3(O)CCCC3)cnc2O[C@@H]1CN(C)Cc1cccnc1`, the outcome was inactive.

As to `Cc1cccc(OCC(=O)NCc2ccccc2)c1`, the outcome was inactive. The result for `CCN(C(=O)CSc1ncnc2c1cnn2-c1ccccc1)C1CCS(=O)(=O)C1` (centres undefined) reads “inactive”; that for `CN1c2ccc(Br)cc2[C@@H]2[C@@H](CCN2C(=O)Cc2cccnc2)[C@@H]1CO`, “inactive”; that for `Fc1ccccc1CNC(=S)NCc1ccc(Cl)cc1`, “inactive”. The result for `COc1cc(C(=O)NC(=S)Nc2ccccc2N2CCOCC2)cc(OC)c1OC` reads “inactive”; that for `COc1ccc(C#Cc2ccc3c(c2)O[C@H](CN(C)C(C)=O)[C@@H](C)CN([C@@H](C)CO)S3(=O)=O)cc1`, “inactive”. As to `O=C(Nc1ccc(N2CCOCC2)cc1N1CCOCC1)c1cccc([N+](=O)[O-])c1`, the call was inactive. The result for `CC(C)Oc1cccc(C(=O)NC(=S)Nc2ccccc2N2CCOCC2)c1` reads “inactive”.

Regarding `O=C(C[C@@H]1CC[C@H](NC(=O)Cc2ccccn2)[C@@H](CO)O1)NCCc1ccccc1`, the molecule was called inactive. Then `Cc1cc(C)c(NC(=O)CN2CCN3CCCC3C2)c(C)c1` (centres undefined), with “inactive”. On to `C[C@H](NC(=O)C[C@@H]1C=C[C@H](NC(=O)CN2CCOCC2)[C@H](CO)O1)c1ccccc1`, for which the result was inactive.

Consider `C#CCN(C(=O)c1ccc(OC2CCN(C(=O)CCOC)CC2)cc1)C1CCCCC1`, for which the call was inactive.

For `CCNC(=O)CN(c1ccc(Cl)cc1)S(=O)(=O)c1ccccc1`, the molecule was called inactive.

Consider `CNC[C@H]1Oc2cc(Br)ccc2S(=O)(=O)N([C@H](C)CO)C[C@H]1C`, for which the call was inactive. Then `C[C@H]1CN([C@@H](C)CO)S(=O)(=O)c2ccc(Br)cc2O[C@H]1CN(C)S(=O)(=O)c1ccccc1F`, with “inactive”; and `Cc1noc(C)c1NC(=O)N(C)C[C@H]1Oc2ccc(NC(=O)C3CC3)cc2CC(=O)N([C@@H](C)CO)C[C@H]1C`, with “inactive”; and `CCCNC(=O)[C@H]1[C@H](CO)[C@H]2Cn3c(cccc3=O)[C@@H]1N2C(=O)Nc1cc(F)ccc1F`, with “inactive”. Then `Cc1noc(C)c1NC(=O)N(C)C[C@H]1Oc2ccc(N(C)C)cc2C(=O)N([C@H](C)CO)C[C@@H]1C`, with “inactive”; and `Cc1c(C(=O)NC(=S)Nc2ccc(N3CCOCC3)cc2)cccc1[N+](=O)[O-]`, with “inactive”; and `O=C(c1cccs1)N1CCN(c2nc3ccccc3s2)CC1`, with “inactive”. The result for `CC(NC(=O)COc1ccccc1-c1ccccc1)c1ccccc1` (centres undefined) reads “inactive”; that for `CCCC(=O)N1CCC1(C)C(=O)Nc1cc(C)ccc1C` (centres undefined), “inactive”; that for `COC(=O)C1=C(C)N(Cc2ccccc2)C(=O)N[C@H]1c1cccc(F)c1`, “inactive”.

For `CC(C)(C)SCCNC(=O)CN(c1ccccc1)S(=O)(=O)c1ccccc1`, the call was inactive. Then `Cc1cc(C)c(NC(=O)CNC(=O)CNC(=O)C2CCCCC2)c(C)c1`, with “inactive”; and `COCCN1C(=O)CCC1(C)C(=O)Nc1c(C)cccc1C` (centres undefined), with “inactive”. `O=C(CN(c1ccccc1)S(=O)(=O)c1ccccc1)Nc1ccc(F)cc1`: the result was inactive. Then `C[C@H](CO)N1C[C@H](C)[C@@H](CN(C)C(=O)Nc2ccc3c(c2)OCO3)Oc2ccc(NS(=O)(=O)c3cccs3)cc2C1=O`, with “inactive”; and `CNC[C@H]1OCCCC[C@H](C)Oc2ccc(NC(=O)Cc3ccccc3)cc2C(=O)N([C@H](C)CO)C[C@@H]1C`, with “inactive”; and `O=C(CN(c1ccc(F)cc1)S(=O)(=O)c1ccccc1)NCCSC1CCCCC1`, with “inactive”.

As to `C[C@@H]1CN([C@@H](C)CO)S(=O)(=O)c2ccc(C3=CCCC3)cc2O[C@@H]1CN(C)Cc1ccccc1F`, the molecule was called inactive.

On to `COc1ccc(NC(=O)CN2CCN(S(=O)(=O)c3ccc(C(C)C)cc3)CC2)cc1OC`, for which the molecule was called inactive.

As to `C[C@H](CO)N1C[C@H](C)[C@H](CN(C)S(=O)(=O)c2cn(C)cn2)Oc2ncc(/C=C/c3ccccc3)cc2C1=O`, the call was inactive.

Turning to `CCCC(=O)Nc1ccc2c(c1)OC[C@@H](C)N(Cc1ccccn1)C[C@@H](C)[C@H](OC)CN(C)C2=O`, the call was inactive. The result for `O=C(CSc1nc(CCC2CCCC2)nc2ccccc12)NCc1ccc2c(c1)OCO2` reads “inactive”; that for `C[C@@H]1CCCCO[C@@H](CN(C)C(=O)NC2CCCCC2)[C@H](C)CN([C@@H](C)CO)C(=O)c2cc(NS(=O)(=O)c3cn(C)cn3)ccc2O1`, “inactive”.
